PubChem BioAssay (NCI)
The panel holds about 79,000 compounds, 15% with a hit somewhere; the sample as a whole holds those more often. The source made the active and inactive calls. No stated cut-off is given here; in the data, active means growth inhibition above about 70%; inactive means the rest.

Tests used:
[1] = NCI Yeast Anticancer Drug Screen. Data for the wt1 strain (AID 149);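 further: 0% = growth of vehicle-treated wt1 cultures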; details: S. cerevisiae wt1 strain (SPY 50644) growth inhibition, stronger effect = higher value
Method in brief: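 Measured: growth of wt1 yeast under compound versus vehicle treatment, reported as inhibition.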

[2] = NCI Yeast Anticancer Drug Screen. Data for the rad50EPP+ strain (AID 151);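 further: 0% = growth of vehicle-treated control cultures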; details: S. cerevisiae rad50 mutant strain, stronger effect = higher value
Method in brief: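 rad50EPP+ yeast treated with test compounds. Readout: growth vs vehicle control.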

[3] = NCI Yeast Anticancer Drug Screen. Data for the mgt1 strain (AID 153); details: S. cerevisiae mgt1 mutant growth inhibition, stronger effect = higher value
Method in brief: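 Growth inhibition relative to vehicle controls was scored for the mgt1 yeast strain after compound exposure.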

[4] = NCI Yeast Anticancer Drug Screen. Data for the rad50 strain (AID 155);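 further: 0% = growth of vehicle-only cultures of the same strain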; details: S. cerevisiae rad50 strain growth inhibition, stronger effect = higher value
Method in brief: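 Growth of the mutant yeast was measured after compound exposure and referenced to vehicle-treated cultures.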

[5] = NCI Yeast Anticancer Drug Screen. Data for the mec2-1 strain (AID 157); details: S. cerevisiae mec2-1 strain, stronger effect = higher value
Method in brief: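 Growth inhibition is read against vehicle-treated controls after compound exposure of the mec2-1 yeast strain, which is defective in DNA damage repair or cell cycle control.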

[6] = NCI Yeast Anticancer Drug Screen. Data for the rad14 strain (AID 159);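 further: 0% = growth of vehicle-treated control cultures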; details: S. cerevisiae rad14 strain growth inhibition, stronger effect = higher value
Method in brief: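 Here, inhibition of yeast growth was measured after compound exposure, using a strain with a genetic defect in DNA damage repair and vehicle-treated cultures as the reference.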

[7] = NCI Yeast Anticancer Drug Screen. Data for the sgs1 mgt1 strain (AID 161);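 further: 0% = growth of cultures given vehicle only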; details: S. cerevisiae sgs1 mgt1 strain, stronger effect = higher value
Method in brief: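 This yeast growth screen uses a strain with defined DNA-repair lesions; compound-treated growth is compared with vehicle-treated growth.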

[8] = NCI Yeast Anticancer Drug Screen. Data for the cln2 rad14 strain (AID 165);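 further: 0% = growth equal to vehicle treated cultures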; details: S. cerevisiae cln2 rad14 strain, stronger effect = higher value
Method in brief: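 Growth inhibition, relative to vehicle-treated controls, is the read-out. The test organism is a yeast strain with defined genetic alterations, cln2 rad14.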

[9] = NCI Yeast Anticancer Drug Screen. Data for the bub3 strain (AID 167); details: S. cerevisiae bub3 mutant strain, stronger effect = higher value
Method in brief: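 Whole-cell yeast assay. The mutant strain was incubated with compounds, and growth inhibition was determined by comparison with vehicle-treated cells.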

[10] = NCI Yeast Anticancer Drug Screen. Data for the wt2 strain (AID 169);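 further: 0% = growth of vehicle-treated yeast cultures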; details: S. cerevisiae wt2 strain growth inhibition, stronger effect = higher value
Method in brief: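 Compound exposure of yeast; growth compared with vehicle controls; inhibition reported.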

[11] = NCI Yeast Anticancer Drug Screen. Data for the mlh1 strain (AID 171);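 further: 0% = growth of vehicle-treated control cultures of the same strain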; details: S. cerevisiae mlh1 strain growth inhibition, stronger effect = higher value
Method in brief: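 Compounds are applied to a genetically altered yeast strain, and its growth is compared with that of vehicle-treated cultures to give percent inhibition.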

[12] = NCI Yeast Anticancer Drug Screen. Data for the sgs1 strain (AID 173);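 further: 0% = growth of vehicle-only control cultures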; details: S. cerevisiae sgs1 mutant, stronger effect = higher value
Method in brief: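 Compounds applied to genetically altered yeast; growth compared with vehicle-treated cultures to give % inhibition.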

[13] = NCI Yeast Anticancer Drug Screen. Data for the mlh1 rad18 strain (AID 175); details: S. cerevisiae mlh1 rad18 strain growth inhibition, stronger effect = higher value
Method in brief: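 Cells of a genetically altered yeast strain, deficient in DNA damage repair, were treated with compound. Their growth was then compared with that of vehicle-treated cultures to give inhibition.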

[14] = NCI Yeast Anticancer Drug Screen. Data for the rad18 strain (AID 177); details: S. cerevisiae rad18 mutant growth inhibition, stronger effect = higher value
Method in brief: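 Compounds are applied to a repair-deficient yeast strain, and growth is compared with that of vehicle-treated cultures to give percent inhibition.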

[15] = NCI Yeast Anticancer Drug Screen. Data for the CLN2oe strain (AID 163);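 further: 0% = growth of vehicle-only control cultures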; details: S. cerevisiae CLN2oe strain, stronger effect = higher value
Method in brief: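 Compound-treated yeast; growth vs vehicle ctrl = % inhibition. Genetically altered strain (cell-cycle control).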

[16] = at 5.0 µM (retest, dose inferred, filed as 0.5)
[17] = at 50.0 µM (retest, dose inferred, filed as 5.0)

Measured: growth inhibition

CC1=NN(C(=O)CC(=O)N(C(=O)c2ccccc2)c2ccc(Cl)cc2)C(=O)C1N=Nc1ccc([N+](=O)[O-])cc1 (stereo not given)
inactive: [1]; at 1.2 µM -43% | [1]; at 3.7 µM -1% | [1]; at 11.0 µM 10% | [1]; at 33.0 µM 26% | [1]; at 100.0 µM 37% | [2]; at 1.2 µM 6% | [2]; at 3.7 µM 26% | [2]; at 11.0 µM 39% | [2]; at 33.0 µM 41% | [2]; at 100.0 µM 32% | [3]; at 1.2 µM 0% | [3]; at 3.7 µM 7% | [3]; at 11.0 µM 35% | [3]; at 33.0 µM 62% | [4]; at 1.2 µM -3% | [4]; at 3.7 µM 8% | [4]; [16] 41% | [4]; at 11.0 µM 50% | [5]; at 1.2 µM -3% | [5]; at 3.7 µM 8% | [5]; [16] 8% | [5]; at 11.0 µM 41% | [5]; at 33.0 µM 67% | [5]; [17] 56% | [5]; at 100.0 µM 68% | [6]; at 1.2 µM -1% | [6]; at 3.7 µM 7% | [6]; at 11.0 µM 23% | [6]; at 33.0 µM 44% | [6]; at 100.0 µM 53% | [7]; [16] -1% | [7]; [17] 49% | [8]; [16] 63% | [8]; [17] 66% | [8]; at 50.0 µM 55.8% | [9]; at 1.2 µM -5% | [9]; at 3.7 µM -6% | [9]; [16] 4% | [9]; at 11.0 µM 30% | [9]; at 33.0 µM 63% | [9]; [17] 67% | [10]; at 1.2 µM -4% | [10]; at 3.7 µM 7% | [10]; at 11.0 µM 64% | [11]; at 1.2 µM 0% | [11]; at 3.7 µM 8% | [11]; at 11.0 µM 36% | [11]; at 33.0 µM 59% | [11]; at 100.0 µM 69% | [12]; at 1.2 µM 0% | [12]; at 3.7 µM 14% | [12]; at 11.0 µM 46% | [12]; at 33.0 µM 68% | [12]; at 100.0 µM 69% | [13]; [16] 24% | [14]; at 1.2 µM 4% | [14]; at 3.7 µM 11% | [14]; at 11.0 µM 62%
active: [3]; at 100.0 µM 71% | [4]; at 33.0 µM 74% | [4]; [17] 89% | [4]; at 50.0 µM 84.5% | [4]; at 100.0 µM 74% | [5]; at 50.0 µM 83.6% | [7]; at 50.0 µM 77.7% | [9]; at 50.0 µM 85% | [9]; at 100.0 µM 71% | [10]; at 33.0 µM 87% | [10]; at 100.0 µM 82% | [13]; [17] 75% | [13]; at 50.0 µM 81% | [14]; at 33.0 µM 85% | [14]; at 100.0 µM 84%

CCCCOc1ccc(Nc2c3ccccc3nc3ccccc23)cc1
active: [1]; at 33.0 µM 98% | [1]; at 100.0 µM 83% | [2]; at 3.7 µM 71% | [2]; at 11.0 µM 91% | [2]; at 33.0 µM 94% | [2]; at 100.0 µM 78% | [3]; at 11.0 µM 86% | [3]; at 33.0 µM 99% | [3]; at 100.0 µM 78% | [4]; at 3.7 µM 79% | [4]; at 11.0 µM 93% | [4]; at 33.0 µM 98% | [4]; [17] 96% | [4]; at 50.0 µM 90.7% | [4]; at 100.0 µM 85% | [5]; at 33.0 µM 97% | [5]; [17] 89% | [5]; at 50.0 µM 88% | [5]; at 100.0 µM 73% | [6]; at 33.0 µM 97% | [7]; [17] 94% | [7]; at 50.0 µM 91.3% | [8]; at 50.0 µM 88.8% | [9]; at 33.0 µM 99% | [9]; [17] 98% | [9]; at 50.0 µM 86.8% | [10]; at 11.0 µM 75% | [10]; at 33.0 µM 98% | [10]; at 100.0 µM 78% | [11]; at 33.0 µM 98% | [11]; at 100.0 µM 74% | [12]; at 11.0 µM 87% | [12]; at 33.0 µM 98% | [12]; at 100.0 µM 82% | [14]; at 11.0 µM 89% | [14]; at 33.0 µM 99% | [14]; at 100.0 µM 75%
inactive: [1]; at 1.2 µM -12% | [1]; at 3.7 µM -24% | [1]; at 11.0 µM 69% | [2]; at 1.2 µM 13% | [3]; at 1.2 µM -27% | [3]; at 3.7 µM -13% | [4]; at 1.2 µM 41% | [4]; [16] 50% | [5]; at 1.2 µM -24% | [5]; at 3.7 µM -37% | [5]; [16] 12% | [5]; at 11.0 µM 68% | [6]; at 1.2 µM -77% | [6]; at 3.7 µM -66% | [6]; at 11.0 µM 43% | [6]; at 100.0 µM 61% | [7]; [16] 10% | [8]; [16] 10% | [8]; [17] -7% | [9]; at 1.2 µM -56% | [9]; at 3.7 µM -55% | [9]; [16] 15% | [9]; at 11.0 µM 66% | [9]; at 100.0 µM 69% | [10]; at 1.2 µM 7% | [10]; at 3.7 µM -10% | [11]; at 1.2 µM -39% | [11]; at 3.7 µM -34% | [11]; at 11.0 µM 34% | [12]; at 1.2 µM -3% | [12]; at 3.7 µM -11% | [14]; at 1.2 µM -9% | [14]; at 3.7 µM -9%

CCc1nc2ccc(N=Nc3c(O)ccc4ccccc34)cc2[nH]1
inactive: [1]; at 1.2 µM 14% | [1]; at 3.7 µM 10% | [1]; at 11.0 µM 19% | [1]; at 33.0 µM 30% | [2]; at 1.2 µM -5% | [2]; at 3.7 µM 4% | [2]; at 11.0 µM 23% | [2]; at 33.0 µM 63% | [3]; at 1.2 µM 0% | [3]; at 3.7 µM -10% | [3]; at 11.0 µM -6% | [3]; at 33.0 µM -2% | [4]; at 1.2 µM 6% | [4]; at 3.7 µM 6% | [4]; [16] -23% | [4]; at 11.0 µM 8% | [4]; at 33.0 µM 34% | [4]; [17] 25% | [5]; at 1.2 µM 0% | [5]; at 3.7 µM 7% | [5]; [16] -49% | [5]; at 11.0 µM 10% | [5]; at 33.0 µM 21% | [5]; [17] 65% | [6]; at 1.2 µM -15% | [6]; at 3.7 µM -29% | [6]; at 11.0 µM -20% | [6]; at 33.0 µM 32% | [7]; [16] -4% | [7]; [17] 21% | [15]; at 1.2 µM 2% | [15]; at 3.7 µM 1% | [15]; at 11.0 µM -5% | [15]; at 33.0 µM 9% | [11]; at 1.2 µM -15% | [11]; at 3.7 µM -10% | [11]; at 11.0 µM -18% | [11]; at 33.0 µM 17% | [12]; at 1.2 µM 1% | [12]; at 3.7 µM 17% | [12]; at 11.0 µM 24% | [12]; at 33.0 µM 57% | [13]; [16] -22% | [13]; [17] 46% | [14]; at 1.2 µM -8% | [14]; at 3.7 µM -10% | [14]; at 11.0 µM 1% | [14]; at 33.0 µM 21%
active: [1]; at 100.0 µM 96% | [2]; at 100.0 µM 93% | [3]; at 100.0 µM 96% | [4]; at 50.0 µM 89% | [4]; at 100.0 µM 95% | [5]; at 50.0 µM 93.2% | [5]; at 100.0 µM 93% | [6]; at 100.0 µM 93% | [7]; at 50.0 µM 92.5% | [15]; at 100.0 µM 95% | [11]; at 100.0 µM 95% | [12]; at 100.0 µM 95% | [13]; at 50.0 µM 90.1% | [14]; at 100.0 µM 95%
